# Experimental data from article PMC7862700, “An all-to-all approach to the identification of sequence-specific readers for epigenetic DNA modifications on cytosine”.
# Legend:
# Test in all cases: DAPPL (digital affinity profiling via proximity ligation, sequencing); 10 mM Tris-HCl pH 7.5, 50 mM NaCl, 1 mM DTT, 4% glycerol, room temperature, 30 min; GST-TFs on glutathione beads, 16-mer random dsDNA library, 0.1% formaldehyde crosslink after washing; high values mean tight binding
# Conditions in all cases: protein: recombinant; tags: N-terminal GST; dsDNA, one strand shown
# FLI1 = target: T1, FLI1 (Homo sapiens, UniProt Q01543 1-452)
# T1 sequence: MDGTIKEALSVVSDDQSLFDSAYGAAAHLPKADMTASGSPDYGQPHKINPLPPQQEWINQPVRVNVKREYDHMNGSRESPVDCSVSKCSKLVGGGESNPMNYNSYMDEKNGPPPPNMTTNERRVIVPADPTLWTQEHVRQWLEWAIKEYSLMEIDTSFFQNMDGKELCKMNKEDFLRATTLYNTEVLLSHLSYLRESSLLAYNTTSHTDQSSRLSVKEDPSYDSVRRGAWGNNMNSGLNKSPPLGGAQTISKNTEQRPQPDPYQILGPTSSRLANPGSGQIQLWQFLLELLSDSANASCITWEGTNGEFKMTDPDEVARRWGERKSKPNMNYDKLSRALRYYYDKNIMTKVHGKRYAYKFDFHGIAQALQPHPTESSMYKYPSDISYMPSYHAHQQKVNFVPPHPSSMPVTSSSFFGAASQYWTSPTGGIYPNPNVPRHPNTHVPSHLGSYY
# In short: (§1)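 Human transcription factors carrying a GST fusion were produced in yeast, bound to glutathione beads, tagged with DNA barcodes and pooled together with a tag-only sample. Each pool was held with 200 nmole of a random double-stranded 16-mer DNA library in Tris/NaCl/DTT/glycerol buffer for 30 min at room temperature, then washed, crosslinked in 0.1% formaldehyde, proximity-ligated with BsaI/T4 ligase (1 h, 37 °C), PCR-amplified and sequenced on an Illumina NextSeq500. Binding signal is the read frequency of each hexamer for a given factor divided by its frequency in the tag-only sample.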
# ELK1 = target: T2, ELK1 (Homo sapiens, UniProt P19419 1-428)
# T2 sequence: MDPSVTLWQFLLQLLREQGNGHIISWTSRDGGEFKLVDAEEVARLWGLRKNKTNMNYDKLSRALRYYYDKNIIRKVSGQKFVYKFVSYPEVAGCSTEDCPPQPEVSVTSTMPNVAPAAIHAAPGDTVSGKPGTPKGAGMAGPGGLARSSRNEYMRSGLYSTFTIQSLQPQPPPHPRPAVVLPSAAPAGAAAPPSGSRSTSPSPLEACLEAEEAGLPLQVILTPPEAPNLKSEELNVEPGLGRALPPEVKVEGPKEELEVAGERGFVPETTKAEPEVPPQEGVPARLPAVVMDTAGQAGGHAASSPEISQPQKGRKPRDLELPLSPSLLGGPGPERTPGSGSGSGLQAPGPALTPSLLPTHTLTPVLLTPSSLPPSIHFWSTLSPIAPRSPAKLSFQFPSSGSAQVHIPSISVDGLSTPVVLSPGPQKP
# In short: as §1
# GABPA = target: T3, GABPA (Homo sapiens, UniProt Q06546 1-454)
# T3 sequence: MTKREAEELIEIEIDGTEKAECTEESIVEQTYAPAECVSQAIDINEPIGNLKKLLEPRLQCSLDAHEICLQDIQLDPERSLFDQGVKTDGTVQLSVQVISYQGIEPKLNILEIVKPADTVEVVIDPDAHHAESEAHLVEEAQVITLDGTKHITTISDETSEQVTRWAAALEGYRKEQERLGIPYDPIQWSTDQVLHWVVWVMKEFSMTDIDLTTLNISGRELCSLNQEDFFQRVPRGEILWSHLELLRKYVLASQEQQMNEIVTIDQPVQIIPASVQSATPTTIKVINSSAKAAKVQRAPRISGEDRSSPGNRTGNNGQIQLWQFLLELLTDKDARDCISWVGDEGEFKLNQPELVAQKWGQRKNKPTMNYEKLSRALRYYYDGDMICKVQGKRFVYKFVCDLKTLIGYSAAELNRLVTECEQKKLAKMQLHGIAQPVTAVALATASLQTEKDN
# In short: as §1
# ERG = target: T4, ERG (Homo sapiens, UniProt P11308 1-479)
# T4 sequence: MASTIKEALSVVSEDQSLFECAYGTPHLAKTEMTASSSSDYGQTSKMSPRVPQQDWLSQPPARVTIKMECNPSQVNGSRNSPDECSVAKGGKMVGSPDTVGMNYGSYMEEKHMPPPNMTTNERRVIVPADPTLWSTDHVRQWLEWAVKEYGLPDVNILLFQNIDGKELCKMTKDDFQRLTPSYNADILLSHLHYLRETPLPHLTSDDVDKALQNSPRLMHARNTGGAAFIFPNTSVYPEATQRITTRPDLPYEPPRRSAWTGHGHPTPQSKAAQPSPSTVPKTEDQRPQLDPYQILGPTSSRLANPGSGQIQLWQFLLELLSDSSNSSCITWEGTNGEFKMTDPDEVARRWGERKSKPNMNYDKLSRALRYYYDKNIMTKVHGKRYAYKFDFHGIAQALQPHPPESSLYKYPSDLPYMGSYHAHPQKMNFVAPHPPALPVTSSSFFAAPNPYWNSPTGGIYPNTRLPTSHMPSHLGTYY
# In short: as §1
# ELF1 = ELF1 (Homo sapiens, UniProt P32519 1-619)
# In short: as §1
# EHF = target: T5, EHF (Homo sapiens, UniProt Q9NZC4 1-300)
# T5 sequence: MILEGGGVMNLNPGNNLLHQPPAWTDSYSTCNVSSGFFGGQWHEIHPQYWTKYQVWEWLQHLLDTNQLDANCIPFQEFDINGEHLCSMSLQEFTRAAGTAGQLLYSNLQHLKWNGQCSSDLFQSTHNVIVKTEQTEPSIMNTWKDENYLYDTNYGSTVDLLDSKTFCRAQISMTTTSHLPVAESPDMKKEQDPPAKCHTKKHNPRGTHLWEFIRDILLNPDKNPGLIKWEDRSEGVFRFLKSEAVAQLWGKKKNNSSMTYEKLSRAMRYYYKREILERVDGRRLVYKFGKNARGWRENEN
# In short: as §1
# SPI1 = SPI1 (Homo sapiens, UniProt P17947 1-270)
# In short: as §1
# SPIB = SPIB (Homo sapiens, UniProt Q01892 1-262)
# In short: as §1
# ELK3 = target: T6, ELK3 (Homo sapiens, UniProt P41970 1-407)
# T6 sequence: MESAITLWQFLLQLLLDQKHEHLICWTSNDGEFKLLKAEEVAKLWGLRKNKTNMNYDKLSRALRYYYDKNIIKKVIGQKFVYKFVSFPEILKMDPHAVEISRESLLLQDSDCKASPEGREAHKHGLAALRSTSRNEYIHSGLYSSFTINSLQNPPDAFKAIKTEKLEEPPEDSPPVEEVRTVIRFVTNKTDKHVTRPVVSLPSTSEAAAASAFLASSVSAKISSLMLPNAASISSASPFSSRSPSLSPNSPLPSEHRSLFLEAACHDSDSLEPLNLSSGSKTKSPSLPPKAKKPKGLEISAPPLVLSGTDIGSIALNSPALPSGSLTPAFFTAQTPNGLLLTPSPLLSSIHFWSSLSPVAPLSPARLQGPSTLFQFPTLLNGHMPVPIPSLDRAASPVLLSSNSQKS
# In short: as §1
# FEV = target: T7, FEV (Homo sapiens, UniProt Q99581 1-238)
# T7 sequence: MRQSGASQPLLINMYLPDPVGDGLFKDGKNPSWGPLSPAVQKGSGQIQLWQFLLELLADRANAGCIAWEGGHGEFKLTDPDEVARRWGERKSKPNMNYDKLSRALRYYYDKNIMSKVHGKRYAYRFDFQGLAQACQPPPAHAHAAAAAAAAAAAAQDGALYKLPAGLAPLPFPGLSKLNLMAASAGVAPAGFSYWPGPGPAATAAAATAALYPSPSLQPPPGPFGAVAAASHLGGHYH
# In short: as §1
# ELF1, sequence (P32519 whole entry): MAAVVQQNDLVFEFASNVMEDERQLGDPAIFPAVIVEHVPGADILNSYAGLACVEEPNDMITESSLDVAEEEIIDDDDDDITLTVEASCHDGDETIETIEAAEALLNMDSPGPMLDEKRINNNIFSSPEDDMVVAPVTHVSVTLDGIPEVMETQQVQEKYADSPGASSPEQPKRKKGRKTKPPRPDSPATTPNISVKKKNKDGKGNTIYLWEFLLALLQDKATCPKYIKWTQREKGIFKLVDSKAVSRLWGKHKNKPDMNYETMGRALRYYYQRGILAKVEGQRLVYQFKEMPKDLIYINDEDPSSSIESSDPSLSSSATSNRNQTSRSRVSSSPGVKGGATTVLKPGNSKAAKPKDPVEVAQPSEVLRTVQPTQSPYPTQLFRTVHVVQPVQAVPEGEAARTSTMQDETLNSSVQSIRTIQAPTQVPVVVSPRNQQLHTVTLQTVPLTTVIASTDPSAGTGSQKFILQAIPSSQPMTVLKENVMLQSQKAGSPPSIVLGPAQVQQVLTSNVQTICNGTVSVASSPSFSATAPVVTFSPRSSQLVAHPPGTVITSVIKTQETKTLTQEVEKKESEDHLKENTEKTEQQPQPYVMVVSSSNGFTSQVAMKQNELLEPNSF
# SPIB, sequence (Q01892 whole entry): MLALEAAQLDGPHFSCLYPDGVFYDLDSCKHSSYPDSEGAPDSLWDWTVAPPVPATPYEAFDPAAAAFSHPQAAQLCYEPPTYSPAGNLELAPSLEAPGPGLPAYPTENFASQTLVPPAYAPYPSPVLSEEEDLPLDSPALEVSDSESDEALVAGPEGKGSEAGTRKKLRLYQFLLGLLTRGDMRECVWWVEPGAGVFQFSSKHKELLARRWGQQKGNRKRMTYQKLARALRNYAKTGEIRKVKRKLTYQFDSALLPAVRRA
sequence,measurement,setting,value
GCCCAC,binding signal,FLI1,"1.09 fold enrichment (6-mer frequency, TF over GST control)"
same,binding signal,ELK1,"1.18 fold enrichment (6-mer frequency, TF over GST control)"
same,binding signal,GABPA,"1.06 fold enrichment (6-mer frequency, TF over GST control)"
same,binding signal,ERG,"1.06 fold enrichment (6-mer frequency, TF over GST control)"
same,binding signal,ELF1,"1.1 fold enrichment (6-mer frequency, TF over GST control)"
same,binding signal,EHF,"1.13 fold enrichment (6-mer frequency, TF over GST control)"
same,binding signal,SPI1,"1.07 fold enrichment (6-mer frequency, TF over GST control)"
same,binding signal,SPIB,"1.12 fold enrichment (6-mer frequency, TF over GST control)"
same,binding signal,ELK3,"1.03 fold enrichment (6-mer frequency, TF over GST control)"
same,binding signal,FEV,"1.12 fold enrichment (6-mer frequency, TF over GST control)"
